A number with no mark means an inactive call. For some of these results: Measured potencies and affinities stand elsewhere. Activity calls are given as the source filed them. Unless noted, no rule for the calls is given here.

The record followed here is PubChem BioAssay.

Test [1] is described as follows: antimalarial activity against Dd2 strain (AID 2302;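 active = growth inhibition above 50% at the single 2 µM test dose, taken to imply half-maximal potency below 2 µM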;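 also: 0% = DMSO untreated growth and 100% = chloroquine plus artemisinin killed control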). The following applies: P. falciparum Dd2 in RBCs, LDH growth readout, 72 h; at 2 µM; hits give high values.
Test [2] can be described thus: HepG2 cytotoxicity, primary screen, cytotoxicity control for P. falciparum antimalarial project, cell-based, ATP luminescence (AID 2303;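 active = inhibition above 50%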;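 also: 0% = DMSO wells and 100% = digitonin-killed cells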). The following applies: HepG2 viability, 24-48 h, at 10 µM, hits give high values.
Test [3] concerns the target L-lactate dehydrogenase (Plasmodium falciparum (isolate CDC / Honduras)) (UniProt Q27743). Kind of test: PfLDH activity inhibition – cell lysate, 3D7 strain, counter-screen for P. falciparum growth inhibition project (AID 2304).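 Also: 0% = vehicle and 100% = reference inhibitor.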 The following applies: P. falciparum 3D7 crude extract, LDH APAD/NBT absorbance; at 2 µM; hits give high values. For orientation: A counterscreen serves to expose hits that act by an unwanted route or on another target.

A short description of test [4]: inhibition of 3D7 malaria parasite growth – strain 3D7 (AID 2306).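 Also: 0% = DMSO wells and 100% = chloroquine plus artemisinin control wells.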 The following applies: P. falciparum 3D7 erythrocytic growth, LDH absorbance, 72 h; at 2 µM; hits give high values.
In test [5] the target is Calcium-dependent protein kinase 1 (Plasmodium falciparum (isolate 3D7)) (UniProt P62344). Kind of test: PfCDPK1 kinase inhibitors, biochemical, TCAMS library (AID 1159585; cut-off not given, nearly all actives have IC50 up to about 0.98 µM;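 also: inhibitors leave more ATP so luminescence rises with inhibition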). The following applies: recombinant PfCDPK1, Kinase-Glo ATP depletion luminescence. For orientation: Kinase-Glo measures the ATP left after a reaction by luminescence.
For test [6], the target named is Plasmodium falciparum protein kinase 6 (PK6, PF3D7_1337100) (UniProt Q8IDW1). Kind of test: PfPK6 kinase inhibitors, biochemical, TCAMS library (AID 1159586). The following applies: recombinant PfPK6, Kinase-Glo ATP depletion luminescence.
The target of test [7] is Protein kinase 7 (PK7), Plasmodium falciparum 3D7 (PF3D7_0213400) (UniProt Q7YTF7). Kind of test: inhibition of Plasmodium PK7 catalytic activity – biochemical, TCAMS antimalarial set, Kinase-Glo luminescence (AID 1159587). The following applies: recombinant PfPK7, Kinase-Glo ATP depletion luminescence.
In test [8] the target is Calcium-dependent protein kinase 4 (Plasmodium falciparum (isolate 3D7)) (UniProt Q8IBS5). Kind of test: PfCDPK4 kinase inhibitors, biochemical, TCAMS library (AID 1159588; cut-off not given, nearly all actives have IC50 up to about 0.91 µM). The following applies: recombinant PfCDPK4, Kinase-Glo ATP depletion luminescence.
Calcium-dependent protein kinase 4 (Plasmodium falciparum (isolate 3D7)), sequence (Q8IBS5 whole entry, looked up): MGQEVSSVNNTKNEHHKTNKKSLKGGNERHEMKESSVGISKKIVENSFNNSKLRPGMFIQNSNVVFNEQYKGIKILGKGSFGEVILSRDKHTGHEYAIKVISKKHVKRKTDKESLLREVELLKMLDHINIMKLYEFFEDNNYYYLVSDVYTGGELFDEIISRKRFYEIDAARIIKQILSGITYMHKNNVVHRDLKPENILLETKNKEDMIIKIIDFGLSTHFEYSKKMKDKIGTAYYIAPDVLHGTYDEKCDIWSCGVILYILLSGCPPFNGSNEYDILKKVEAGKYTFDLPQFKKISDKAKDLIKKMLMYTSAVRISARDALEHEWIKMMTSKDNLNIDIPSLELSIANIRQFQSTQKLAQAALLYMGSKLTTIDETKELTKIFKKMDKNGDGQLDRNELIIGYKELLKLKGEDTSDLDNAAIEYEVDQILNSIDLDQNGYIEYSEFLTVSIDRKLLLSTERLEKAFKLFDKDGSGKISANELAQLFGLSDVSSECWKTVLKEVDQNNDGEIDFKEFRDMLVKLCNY

Protein kinase 7 (PK7), Plasmodium falciparum 3D7 (PF3D7_0213400), sequence (Q7YTF7 1-343): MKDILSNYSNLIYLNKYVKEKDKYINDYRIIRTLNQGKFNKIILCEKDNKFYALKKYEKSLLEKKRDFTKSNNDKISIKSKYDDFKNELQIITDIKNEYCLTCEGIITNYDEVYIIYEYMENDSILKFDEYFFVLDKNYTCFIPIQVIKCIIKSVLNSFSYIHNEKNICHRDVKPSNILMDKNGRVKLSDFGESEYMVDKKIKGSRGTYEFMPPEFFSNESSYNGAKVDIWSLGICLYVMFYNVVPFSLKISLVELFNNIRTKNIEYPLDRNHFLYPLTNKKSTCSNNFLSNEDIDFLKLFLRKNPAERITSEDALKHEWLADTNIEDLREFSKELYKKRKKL
Calcium-dependent protein kinase 1 (Plasmodium falciparum (isolate 3D7)), sequence (P62344 whole entry, looked up): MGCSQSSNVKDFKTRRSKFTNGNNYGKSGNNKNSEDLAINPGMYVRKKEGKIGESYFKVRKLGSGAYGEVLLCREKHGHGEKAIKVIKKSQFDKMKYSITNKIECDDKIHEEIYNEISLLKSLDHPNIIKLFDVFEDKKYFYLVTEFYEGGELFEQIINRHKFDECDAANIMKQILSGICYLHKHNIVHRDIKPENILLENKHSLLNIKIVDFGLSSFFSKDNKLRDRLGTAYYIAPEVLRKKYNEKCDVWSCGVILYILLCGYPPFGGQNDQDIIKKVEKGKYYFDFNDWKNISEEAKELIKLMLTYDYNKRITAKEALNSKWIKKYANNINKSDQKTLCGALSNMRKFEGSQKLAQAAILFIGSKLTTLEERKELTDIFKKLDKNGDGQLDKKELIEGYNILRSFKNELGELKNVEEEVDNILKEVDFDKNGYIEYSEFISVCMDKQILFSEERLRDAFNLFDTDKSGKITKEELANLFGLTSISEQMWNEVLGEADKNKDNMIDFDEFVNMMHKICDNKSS
Plasmodium falciparum protein kinase 6 (PK6, PF3D7_1337100), sequence (Q8IDW1 1-305): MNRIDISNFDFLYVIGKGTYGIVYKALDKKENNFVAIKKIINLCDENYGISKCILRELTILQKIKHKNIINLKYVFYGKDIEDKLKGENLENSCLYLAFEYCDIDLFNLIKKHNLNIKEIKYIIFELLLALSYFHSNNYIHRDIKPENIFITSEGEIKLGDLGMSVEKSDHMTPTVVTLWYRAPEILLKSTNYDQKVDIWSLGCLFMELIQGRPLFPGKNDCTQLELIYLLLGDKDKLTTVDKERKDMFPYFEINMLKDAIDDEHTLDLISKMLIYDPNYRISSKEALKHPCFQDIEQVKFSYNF
L-lactate dehydrogenase (Plasmodium falciparum (isolate CDC / Honduras)), sequence (Q27743 whole entry, looked up): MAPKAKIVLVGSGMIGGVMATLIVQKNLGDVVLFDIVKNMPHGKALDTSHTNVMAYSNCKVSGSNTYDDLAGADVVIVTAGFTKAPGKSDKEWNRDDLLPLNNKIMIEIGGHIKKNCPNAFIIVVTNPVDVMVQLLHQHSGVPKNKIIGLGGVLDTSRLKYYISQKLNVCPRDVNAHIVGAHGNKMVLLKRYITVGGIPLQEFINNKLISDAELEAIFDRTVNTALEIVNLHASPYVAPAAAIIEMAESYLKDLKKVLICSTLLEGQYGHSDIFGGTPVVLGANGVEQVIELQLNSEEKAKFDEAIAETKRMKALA

One may read the inhibition as the drop in the measured response relative to a control, in per cent. Take `Cc1ccc(OCCCCON2C(N)=NC(N)=NC2(C)C)cc1C`: the results for the growth inhibition in test [1] and in test [4] were 97% (active) and 94% (active), respectively. Besides, the values for the inhibition in test [2] and in test [3] were 61% (active) and -3%, respectively. For the same compound, the outcome in test [5], in test [6], in test [7] and in test [8] was inactive.

Regarding `Cc1nc(C(C)Nc2nncc(-c3ccc(Cl)cc3)n2)cs1` (stereo not given), the results for the growth inhibition in test [1] and in test [4] were 55% (active) and 91% (active), respectively. For the same compound, the values for the inhibition in test [2] and in test [3] were -15% and -2%, respectively. Also, the outcome in test [5], in test [6], in test [7] and in test [8] was inactive.

For `CCOC(=O)C1CCN(CCCNC(=O)/C(=C/C=C/c2cc3cc(Cl)c(Cl)cc3[nH]2)OC)CC1`, the growth inhibition is 78% (active) in test [1] and 87% (active) in test [4]. Moreover, the inhibition in test [2] is 23%; in test [3], -6%. Besides, the outcome in test [5], in test [6], in test [7] and in test [8] was inactive.

In the case of `CCCc1ccc(S(=O)(=O)NC2CCN(C(=O)Nc3ccc(I)cc3)CC2)cc1`, the growth inhibition in test [1] was -8%; in test [4], 97% (active). For the same compound, the inhibition in test [2] was 8%; in test [3], -3%. Further, the result in test [5], in test [6], in test [7] and in test [8] was inactive.

Turning to `CCCOC(=O)c1ccc(OCCCON2C(N)=NC(N)=NC2(C)C)cc1`, the results for the growth inhibition in test [1] and in test [4] were 97% (active) and 95% (active), respectively. Besides, the results for the inhibition in test [2] and in test [3] were 61% (active) and 6%, respectively. The result in test [5], in test [6], in test [7] and in test [8] was inactive.

With `COc1ccc(-c2cccc(NC(=O)c3ccccc3)c2)cc1CN1CCCN(C)CC1`, the growth inhibition is 25% in test [1] and 98% (active) in test [4]. Besides, the values for the inhibition in test [2] and in test [3] were 22% and -7%, respectively. Besides, the result in test [5], in test [6], in test [7] and in test [8] was inactive.

For the compound `CCCCCCCCc1c(C)[nH]c(C)c(C#N)c1=O`, the growth inhibition in test [1] is 96% (active); in test [4], 97% (active). The inhibition in test [2] is 0%; in test [3], 4%. Besides, the outcome in test [5], in test [6], in test [7] and in test [8] was inactive.

Consider `Cc1ccc(C)c(Cn2c(N3CCC(C(=O)NCc4cccs4)CC3)nc3ccccc32)c1`, for which the values for the growth inhibition in test [1] and in test [4] were 73% (active) and 89% (active), respectively. The inhibition is -2% in test [2] and -6% in test [3]. Further, the result in test [5], in test [6], in test [7] and in test [8] was inactive.

For the compound `COc1cc2c(cc1C(F)(F)F)N(C(=O)Nc1cc(OC(F)(F)F)cc(-c3cccnc3)c1)CC2`, the growth inhibition is 49% in test [1] and 100% (active) in test [4]. For the same compound, the inhibition was 55% (active) in test [2] and -3% in test [3]. Also, the result in test [5], in test [6], in test [7] and in test [8] was inactive.

As to `CCOc1c(OC)ccc2c1CCN(CCN1CCC(CNC(=O)c3ccc(-c4ccc(C(F)(F)F)cc4)cc3)CC1)C2`, the growth inhibition in test [1] is 21%; in test [4] it was 102% (active). In addition, the inhibition is 54% (active) in test [2] and 2% in test [3]. In addition, the result in test [5], in test [6], in test [7] and in test [8] was inactive.

As to `Cc1cccc2c(N=NC(=S)N(C)C)c(O)[nH]c12`, the figures for the growth inhibition in test [1] and in test [4] were 59% (active) and 96% (active), respectively. Further, the results for the inhibition in test [2] and in test [3] were 48% and -5%, respectively. In addition, the outcome in test [5], in test [6], in test [7] and in test [8] was inactive.

As for `CCCCCCN1CCC(CNCc2cccc(Cl)c2)CC1`, the growth inhibition in test [1] is 13%; in test [4], 85% (active). The inhibition is 8% in test [2] and 1% in test [3]. The result in test [5], in test [6], in test [7] and in test [8] was inactive.

Take `CCCCN(CCCC)CCNC(=O)c1cc(OC(F)(F)F)ccc1O`: the growth inhibition in test [1] was 90% (active); in test [4], 93% (active). In addition, the inhibition in test [2] was 8%; in test [3], -8%. Moreover, the outcome in test [5], in test [6], in test [7] and in test [8] was inactive.

With `COc1ccc2nccc(NC(=O)CNCc3ccc(-c4ccccc4)cc3)c2c1`, the values for the growth inhibition in test [1] and in test [4] were 35% and 101% (active), respectively. Also, the inhibition in test [2] was 11%; in test [3], -4%. In addition, the outcome in test [5], in test [6], in test [7] and in test [8] was inactive.

For `CC(CN1CCN(C)CC1)C(=O)Nc1cccc(-c2ccc(-c3nc4ccc(C(F)(F)F)cc4[nH]3)cc2)c1` (stereo not given), the growth inhibition in test [1] was 98% (active); in test [4] it was 101% (active). Also, the inhibition in test [2] is 11%; in test [3] it was -2%. In addition, the outcome in test [5], in test [6], in test [7] and in test [8] was inactive.

In the case of `Cc1ccc(/C=C/C(=O)NCCCCCN2CCN(C(=O)Nc3ccc(Cl)c(C(F)(F)F)c3)CC2)cc1`, the growth inhibition in test [1] was -3%; in test [4], 93% (active). The inhibition is 10% in test [2] and -2% in test [3]. The outcome in test [5], in test [6], in test [7] and in test [8] was inactive.

As for `N=C(N)c1cc(Br)cc(NC(=O)Nc2cc(Br)cc(C(=N)N)c2)c1`, the results for the growth inhibition in test [1] and in test [4] were 76% (active) and 93% (active), respectively. Besides, the results for the inhibition in test [2] and in test [3] were 0% and -4%, respectively. Besides, the result in test [5], in test [6], in test [7] and in test [8] was inactive.

For `CN(C(=O)NCCc1ccccc1)C1CCN(CCCCCNC(=O)/C=C/c2ccc(Cl)c(Cl)c2)CC1`, the growth inhibition in test [1] was 11%; in test [4] it was 93% (active). Moreover, the values for the inhibition in test [2] and in test [3] were 43% and -7%, respectively. Also, the result in test [5], in test [6], in test [7] and in test [8] was inactive.

Regarding `O=C(Nc1ccc(OC2CCN(Cc3ccsc3)CC2)c(Cl)c1)c1ccc(F)cc1`, the growth inhibition was 83% (active) in test [1] and 98% (active) in test [4]. Moreover, the inhibition in test [2] was 31%; in test [3] it was 0%. Moreover, the result in test [5], in test [6], in test [7] and in test [8] was inactive.

As to `CCOc1ccc(OCCCON2C(N)=NC(N)=NC2(C)C)cc1`, the growth inhibition in test [1] was 94% (active); in test [4], 97% (active). Moreover, the inhibition in test [2] was 63% (active); in test [3], -9%. Besides, the result in test [5], in test [6], in test [7] and in test [8] was inactive.
